High-throughput results deposited in PubChem by several laboratories.
BoNT-A LC inh2 – BoNT/A light chain protease inhibitors, primary screen, biochemical, flow cytometry, MLPCN library; Botulinum neurotoxin type A light chain protease (Clostridium botulinum A str. ATCC 3502); multiplex microsphere protease substrate cleavage; inhibition, % at 10 µM; hit rate 0.17% among 360,000; AID 588499, 2011; further: plate controls were buffer without enzyme for full effect and enzyme alone for no effect
BoNT-F LC inh – BoNT/F light chain protease inhibitors, primary screen, biochemical, flow cytometry, MLPCN library; Botulinum neurotoxin type F light chain protease (Clostridium botulinum); Multiplex microsphere protease cleavage assay; inhibition, % at 10 µM; hit rate 0.22% among 360,000; in the data active means inhibition above about 35%, passing the limit was not always enough; inconclusive means no clear call, values can overlap the other calls; further: plate controls were buffer without enzyme for full effect and enzyme alone for no effect
Autofluor counter – flagged as autofluorescent in microsphere protease counterscreen; fluorescence intensity (concentration not given with the values); compound autofluorescence counterscreen, microsphere flow cytometry; active compounds read high; AID 624483; hit rate 3.1% among 360,000; in the data active means fluorescence intensity above about 16000; inconclusive means no clear call, values can overlap the other calls
Anthrax LF prot – Bacillus anthracis LF protease inhibitors, primary screen, biochemical, multiplex microsphere, MLPCN library; hit rate 0.12% among 360,000; AID 588501, 2011; multiplex microsphere protease cleavage assay; inhibition, % at 10 µM; Lethal factor (Bacillus anthracis), P15917; further: plate controls were buffer without enzyme for full effect and enzyme alone for no effect
Target sequence (P15917 whole entry, looked up): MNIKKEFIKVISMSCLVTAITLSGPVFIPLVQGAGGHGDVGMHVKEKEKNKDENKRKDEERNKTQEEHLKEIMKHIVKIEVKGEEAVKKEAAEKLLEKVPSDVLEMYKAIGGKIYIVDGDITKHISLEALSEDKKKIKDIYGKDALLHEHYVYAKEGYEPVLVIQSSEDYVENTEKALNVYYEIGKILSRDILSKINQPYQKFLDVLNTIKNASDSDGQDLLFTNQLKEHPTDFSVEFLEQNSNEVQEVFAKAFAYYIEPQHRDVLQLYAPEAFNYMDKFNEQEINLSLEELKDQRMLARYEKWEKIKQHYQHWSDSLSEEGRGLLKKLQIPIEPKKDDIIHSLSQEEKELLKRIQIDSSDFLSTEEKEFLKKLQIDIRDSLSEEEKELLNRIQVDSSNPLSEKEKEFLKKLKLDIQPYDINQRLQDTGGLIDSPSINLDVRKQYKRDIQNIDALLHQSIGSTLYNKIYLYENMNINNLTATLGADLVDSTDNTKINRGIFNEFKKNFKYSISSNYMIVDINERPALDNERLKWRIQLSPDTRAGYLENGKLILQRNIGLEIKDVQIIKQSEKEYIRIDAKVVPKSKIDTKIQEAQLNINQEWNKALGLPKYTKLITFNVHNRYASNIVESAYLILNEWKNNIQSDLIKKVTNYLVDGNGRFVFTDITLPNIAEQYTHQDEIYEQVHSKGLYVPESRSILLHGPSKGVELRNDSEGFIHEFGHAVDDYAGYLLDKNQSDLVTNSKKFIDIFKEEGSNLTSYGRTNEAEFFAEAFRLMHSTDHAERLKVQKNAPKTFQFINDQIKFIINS
BJeLR lethal – MLPCN primary cell-based screen for lethality selective to Ras in HRASV12 cells. BJeLR (HRASV12) viability, CellTiter-Glo ATP luminescence, 48 h. inhibition, % (no concentration beside the values). hit rate 0.17% among 300,000; in the data active means inhibition above about 50%; inconclusive means no clear call, values can overlap the other calls
Starred values were filed as active, the others as inactive. Sampled rows, rich in hits. Any-hit rate of the full collection: about 3.5%. Unless noted, no stated cut-off is given here; in the data, active means inhibition above about 30%; inconclusive means no clear call, values can overlap the other calls; inactive means below that.

What do the screens show for `Cn1nc(C(=O)NCC(=O)Nc2ccc(F)c(F)c2)ccc1=O`?
BoNT-A LC inh2: 1.0; BoNT-F LC inh: 2.9; Autofluor counter: 2751; Anthrax LF prot: -2.8

What do the screens show for `CNC(=O)COC(=O)c1cc(=O)[nH]c2ccccc12`?
BoNT-A LC inh2: 0.1; BoNT-F LC inh: -1.8; Autofluor counter: 23831*; Anthrax LF prot: 0.2; BJeLR lethal: -6.2

What do the screens show for `Cc1cccc(NC(=O)c2cc[n+]([O-])cc2)c1C`?
BoNT-A LC inh2: -1.1; BoNT-F LC inh: -3.7; Autofluor counter: 3982; Anthrax LF prot: 2.5; BJeLR lethal: -1.4

Results for O=C1CC(N2CCN(C/C=C/c3ccccc3)CC2)C(=O)N1Cc1ccc(N2CCCC2=O)cc1 (stereo not drawn) ?
BoNT-A LC inh2: 0.4; BoNT-F LC inh: -2.5; Autofluor counter: 19939*; Anthrax LF prot: -7.3; BJeLR lethal: 0.0

How did CC(=O)c1c(C)cc(C)c(CSc2nnc(-c3ccco3)o2)c1C do in these assays?
BoNT-A LC inh2: 1.8; BoNT-F LC inh: 1.6; Autofluor counter: 19958*; Anthrax LF prot: -3.6; BJeLR lethal: -13.6

Results for O=C(c1cc(-c2cccnc2)nc2ccccc12)N1CCC2(CC1)OCCO2 ?
BoNT-A LC inh2: 2.1; BoNT-F LC inh: -1.5; Autofluor counter: 19594*; Anthrax LF prot: -9.8; BJeLR lethal: -2.6

How did Nc1nc(CCl)nc(N(c2ccccc2)c2ccccc2)n1 do in these assays?
BoNT-A LC inh2: -0.7; BoNT-F LC inh: -0.5; Autofluor counter: 5993; Anthrax LF prot: -3.0; BJeLR lethal: 64.6*

Results for C#CCNC(=O)C1=C[C@H](c2ccc(C(F)(F)F)cc2)C[C@H](OCCCCO)O1 ?
BoNT-A LC inh2: -0.7; BoNT-F LC inh: -2.7; Autofluor counter: 3658; Anthrax LF prot: -2.6; BJeLR lethal: -3.4

What do the screens show for `CC(C)n1c(N2CCCC2)nc2c1c(=O)[nH]c(=O)n2C`?
BoNT-A LC inh2: 0.7; BoNT-F LC inh: -11.6; Autofluor counter: 3676; Anthrax LF prot: 0.1; BJeLR lethal: 8.3

Results for CSc1ccccc1C(=O)NCC1CCCO1 (stereo not drawn) ?
BoNT-A LC inh2: 4.8; BoNT-F LC inh: 8.9; Autofluor counter: 18506*; Anthrax LF prot: -2.4; BJeLR lethal: -7.5

How did Cn1nc(C(=O)NC2CCCCCC2)ccc1=O do in these assays?
BoNT-A LC inh2: inconclusive; BoNT-F LC inh: -4.3; Autofluor counter: 22596*; Anthrax LF prot: -2.5; BJeLR lethal: -1.2

Results for Cc1ccc(C(=O)Oc2coc(CSc3nnc(NC(=O)C4CC4)s3)cc2=O)cc1 ?
BoNT-A LC inh2: 30.0*; BoNT-F LC inh: -0.1; Autofluor counter: 2590; Anthrax LF prot: -1.0; BJeLR lethal: 9.0

Results for Cc1ccc([C@@]2(OC(=O)c3ccccc3)C(=O)N(C(=O)OC(C)(C)C)c3ccccc32)cc1 ?
BoNT-A LC inh2: 0.0; BoNT-F LC inh: 4.8; Autofluor counter: 6013; Anthrax LF prot: -0.8

How did Cc1ccc(-c2cc(C(=O)NCc3cccnc3)no2)cc1 do in these assays?
BoNT-A LC inh2: 9.3; BoNT-F LC inh: 10.0; Autofluor counter: 17516*; Anthrax LF prot: -11.1; BJeLR lethal: 1.1

What do the screens show for `Nc1[nH]c(C(=O)c2ccccc2)c(-c2ccncc2)c1C(=O)NC1CC1`?
BoNT-A LC inh2: 0.2; BoNT-F LC inh: 5.1; Autofluor counter: 6103; Anthrax LF prot: 0.2

What do the screens show for `O=C(C[n+]1cccc(/C=N/O)c1)NC(=O)Nc1ccccc1`?
BoNT-A LC inh2: -1.1; BoNT-F LC inh: -6.0; Autofluor counter: 6215; Anthrax LF prot: -1.6

What do the screens show for `OC(c1cccc(Cl)c1)c1ncc(-c2cccc(C(F)(F)F)c2)[nH]1` (stereo not drawn)?
BoNT-A LC inh2: -0.3; BoNT-F LC inh: -5.6; Autofluor counter: 3916; Anthrax LF prot: 3.1

How did Cc1cc2c(n1-c1ccc(Cl)cc1)CC(C)(C)CC2=O do in these assays?
BoNT-A LC inh2: -0.9; BoNT-F LC inh: -6.0; Autofluor counter: 19623*; Anthrax LF prot: -6.7; BJeLR lethal: -2.6

Results for Nc1c(C(=O)NCc2ccccc2)nnn1Cc1ccccc1 ?
BoNT-A LC inh2: -2.2; BoNT-F LC inh: -10.7; Autofluor counter: 4719; Anthrax LF prot: -12.6; BJeLR lethal: 0.2

Results for CC1(C)CC(=O)C=C(c2n[nH]nc2C2CC2)C1 ?
BoNT-A LC inh2: -0.3; BoNT-F LC inh: 1.2; Autofluor counter: 3728; Anthrax LF prot: -2.6

How did Cc1ccc(N2CC(C(=O)NCCCn3ccnc3)CC2=O)cc1 (stereo not drawn) do in these assays?
BoNT-A LC inh2: -2.0; BoNT-F LC inh: -2.8; Autofluor counter: 16950*; Anthrax LF prot: 0.4; BJeLR lethal: 2.7

What do the screens show for `O=C(COc1ccc2ccccc2c1)N1c2ccccc2Sc2ccccc21`?
BoNT-A LC inh2: -7.3; BoNT-F LC inh: -6.0; Autofluor counter: 22677*; Anthrax LF prot: 1.0; BJeLR lethal: 10.5

What do the screens show for `COc1ccc(CCNC(=S)Nc2cccc3ccccc23)cc1`?
BoNT-A LC inh2: 0.2; BoNT-F LC inh: -2.8; Autofluor counter: 2703; Anthrax LF prot: 1.0; BJeLR lethal: 3.0

What do the screens show for `CCn1c(Cn2nnc(-c3ccccc3)n2)nnc1SCC(=O)Nc1cccc(C(C)=O)c1`?
BoNT-A LC inh2: 1.0; BoNT-F LC inh: -1.9; Autofluor counter: 7838; Anthrax LF prot: 1.1; BJeLR lethal: -2.7

How did COc1ccc(CCN2C(=O)C3C4C=CC(C3C2=O)C2C(=O)N(CCc3ccc(OC)c(OC)c3)C(=O)C42)cc1OC (stereo not drawn) do in these assays?
BoNT-A LC inh2: 2.1; BoNT-F LC inh: 1.6; Autofluor counter: 19991*; Anthrax LF prot: -5.0; BJeLR lethal: 9.5

What do the screens show for `O=S(=O)(c1ccc(Br)s1)n1cccn1`?
BoNT-A LC inh2: inconclusive; BoNT-F LC inh: 1.0; Autofluor counter: 20761*; Anthrax LF prot: -0.8; BJeLR lethal: -1.5

How did COC(=O)c1c(C(=O)OC)c(-c2ccc(C)cc2)n2c1CCC2 do in these assays?
BoNT-A LC inh2: -4.6; BoNT-F LC inh: -6.7; Autofluor counter: 24446*; Anthrax LF prot: -0.3; BJeLR lethal: 1.1

Results for Cc1ccc2[nH]cc(C(=O)CCl)c2c1 ?
BoNT-A LC inh2: 0.9; BoNT-F LC inh: -15.6; Autofluor counter: 2706; Anthrax LF prot: 2.9; BJeLR lethal: 53.9*

How did COc1ccc(S(=O)(=O)N(C)C[C@@H]2OCc3cnnn3CCCC(=O)N([C@@H](C)CO)C[C@@H]2C)cc1 do in these assays?
BoNT-A LC inh2: 0.0; BoNT-F LC inh: 3.5; Autofluor counter: 2981; Anthrax LF prot: -7.7

Results for COc1cc2cc(C(c3nnnn3C3CCCC3)N(C)C3CCCCC3)c(=O)[nH]c2cc1OC (stereo not drawn) ?
BoNT-A LC inh2: -1.6; BoNT-F LC inh: -1.3; Autofluor counter: 21407*; Anthrax LF prot: 0.4; BJeLR lethal: -11.2

Results for CN(C)S(=O)(=O)c1ccc(NC(=O)Cn2nc(-c3ccc4c(c3)OCCO4)ccc2=O)cc1 ?
BoNT-A LC inh2: -0.6; BoNT-F LC inh: 0.0; Autofluor counter: 2949; Anthrax LF prot: -12.3
